Only some compounds are listed: those with a hit (about 2.3% of all), similar ones and a draw of the others.
MCL1 BIM primary: inhibitors of MCL1 binding to BIM-BH3, primary screen, biochemical, fluorescence polarization | 320,000 tested, 0.68% active | Induced myeloid leukemia cell differentiation protein Mcl-1 (Homo sapiens), Q07820 | GST-MCL1 / FITC-Bim-BH3 fluorescence polarization | inhibition, % at 10.9 µM;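 active = inhibition above the mean inhibition of all tested compounds plus 3 SD, set per campaign, cut at about 40% in these data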;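 also: higher means more loss of mP so more displacement of Bim peptide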
Mcl1 Bid PPI: Mcl-1/Bid binding inhibitors, primary screen, biochemical, TR-FRET, 1536-well; Induced myeloid leukemia cell differentiation protein Mcl-1 (Homo sapiens), Q07820; TR-FRET Mcl-1/Bid-Dy647 peptide binding; inhibition, % at 21.7 µM; 220,000 tested, 0.97% active;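 active = compounds that cut the binding signal by more than half at the single screening dose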;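 also: His-tagged Mcl-1 with europium anti-His antibody binding Bid BH3 peptide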
GLD-1 RNA inh: GLD-1/TGE RNA complex disruptors, primary screen, biochemical, fluorescence polarization | purified GLD-1 + fluorescein TGE RNA | AID 2280, 2010 | Female germline-specific tumor suppressor gld-1 (Caenorhabditis elegans), Q17339 | 320,000 tested, 0.44% active | inhibition, % at 5.96 µM;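 active = percent inhibition above a per-plate cutoff, the plate mean of test compounds plus 3 SD, cut at about 30% in these data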
Target sequence (Q17339 whole entry, looked up): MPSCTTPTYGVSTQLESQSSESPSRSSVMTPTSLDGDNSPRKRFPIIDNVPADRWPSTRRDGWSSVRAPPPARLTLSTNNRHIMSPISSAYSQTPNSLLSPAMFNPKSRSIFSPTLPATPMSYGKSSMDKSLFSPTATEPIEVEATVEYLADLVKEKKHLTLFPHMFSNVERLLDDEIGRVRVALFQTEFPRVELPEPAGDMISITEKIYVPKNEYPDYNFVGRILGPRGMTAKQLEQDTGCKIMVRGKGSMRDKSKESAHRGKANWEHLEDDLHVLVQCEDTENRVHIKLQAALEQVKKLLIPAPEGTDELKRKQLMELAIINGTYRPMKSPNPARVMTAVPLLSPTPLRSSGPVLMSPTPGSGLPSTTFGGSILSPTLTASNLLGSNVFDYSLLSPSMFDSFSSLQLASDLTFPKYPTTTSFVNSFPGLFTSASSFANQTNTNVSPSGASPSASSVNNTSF
Mcl1 Noxa PPI: Mcl-1/Noxa binding inhibitors, primary screen, biochemical, TR-FRET, 1536-well. Induced myeloid leukemia cell differentiation protein Mcl-1 (Homo sapiens), Q07820. TR-FRET Mcl-1/Noxa peptide binding, 2 h. inhibition, % at 21.7 µM. 220,000 tested, 1.5% active. AID 1022, 2008;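 active = compounds that cut the protein-peptide binding signal by more than 50% relative to plate controls in a single-dose test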;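 also: His-tagged Mcl-1 with rhodamine Noxa BH3 peptide and terbium anti-His antibody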
Bcl-xL primary: inhibitors of human Bcl-xL, primary screen, biochemical, fluorescence polarization, HTS; inhibition, % at 10.9 µM; 320,000 tested, 0.7% active; GST-Bcl-xL / FITC-Bim BH3 peptide fluorescence polarization; AID 2129, 2009;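 active = inhibition above the mean of all tested compounds plus 3 SD, cutoff set per campaign, cut at about 30% in these data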;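 also: inhibitors lower millipolarization by displacing the labeled peptide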
Target sequence (Q07817 whole entry, looked up): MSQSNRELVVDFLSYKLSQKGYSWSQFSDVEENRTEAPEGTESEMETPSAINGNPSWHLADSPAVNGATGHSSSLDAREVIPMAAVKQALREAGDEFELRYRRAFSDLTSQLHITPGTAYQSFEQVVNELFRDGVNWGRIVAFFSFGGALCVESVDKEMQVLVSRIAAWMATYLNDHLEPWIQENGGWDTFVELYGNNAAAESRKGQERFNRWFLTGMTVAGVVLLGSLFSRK
Bim-Mcl-1: inhibitors of Bim peptide binding to Mcl-1, primary screen, biochemical, bead-based flow cytometry, multiplex. Induced myeloid leukemia cell differentiation protein Mcl-1 (Homo sapiens), Q07820. Bim peptide-Mcl-1 binding. inhibition, % at 10 µM. 190,000 tested, 0.1% active. AID 1009, 2008; in the data active = inhibition above about 40%
Each line names hits and unclear results; the compound was inactive in the other large screens.

COc1ccc(OC)c(CN2CCC(C(=O)N3CCOCC3)CC2)c1	Mcl1 Bid PPI 53
NC(=O)c1cc(NC(=O)CCCc2nc3ccccc3s2)cc(C(N)=O)c1	none (no result: Bim-Mcl-1)
COc1ccc(C(=O)NC(=S)SCC(=O)O)cc1	none (no result: Bim-Mcl-1)
O=C(NCc1ccc2c(c1)OCO2)C(=O)NCC1OCCCN1S(=O)(=O)c1cc(F)ccc1F (stereo not drawn)	none (no result: Mcl1 Bid PPI, Mcl1 Noxa PPI, Bim-Mcl-1)
CC1(C)OC(=O)N(Cc2ccco2)C1(C)O (stereo not drawn)	Mcl1 Bid PPI 51.4
Cc1ccc(C2NC(=O)NC(O)(C(F)(F)F)C2C(=O)c2ccccc2)o1 (stereo not drawn)	none
CC(C)c1ccc(-c2nc3c([nH]2)c(=O)n(C)c(=O)n3C)cc1	none
Cc1cc(N2CCOCC2)n2cc(-c3ccccc3)nc2n1	none
COc1cc(C(=O)O)c([N+](=O)[O-])c(OC)c1OC	none (no result: Bim-Mcl-1)
C=CCn1c(NCc2ccc(OC)cc2O)nc2ccccc21	none (no result: Mcl1 Bid PPI, Mcl1 Noxa PPI, Bim-Mcl-1)
Cc1nnc(NC(=O)COc2ccc3c(C)cc(=O)oc3c2)s1	Mcl1 Noxa PPI 79
CCOC(=O)Cn1ncc2c3ccccc3n(CC(=O)OCC)c2c1=O	none (no result: Mcl1 Bid PPI, Mcl1 Noxa PPI, Bim-Mcl-1)
Cn1c(-c2ccccc2)c(C(=O)CCl)c2ccccc21	Mcl1 Noxa PPI 70.4 (no result: MCL1 BIM primary, GLD-1 RNA inh, Bcl-xL primary)
Cc1nc(SCC(=O)Nc2cc(Cl)ccc2[N+](=O)[O-])nc(C)c1C	Mcl1 Bid PPI 94.6
COc1cc(CN2CCNC(=O)C2CC(=O)NC2CCCC2)cc(OC)c1 (stereo not drawn)	none (no result: Mcl1 Bid PPI, Mcl1 Noxa PPI, Bim-Mcl-1)
NC(=O)c1ccccc1OCC(=O)Nc1ccc(Cl)c(Cl)c1	none (no result: Bim-Mcl-1)
CCCCNC(=O)CCc1nc2cccnc2n1Cc1ccc(OC)cc1	none
CCCC1C2CN(C(C)C)CC=C2C(C#N)=C(N)C1(C#N)C#N (stereo not drawn)	MCL1 BIM primary 180.2, GLD-1 RNA inh 131.7, Bcl-xL primary 161.3
COc1ccc(C(CNC(=O)c2ccc(NS(=O)(=O)c3ccc(F)c(C)c3)cc2)N2CCOCC2)cc1 (stereo not drawn)	none (no result: Mcl1 Bid PPI, Mcl1 Noxa PPI, Bim-Mcl-1)
Cc1ccc(Cl)c(OCC(=O)NC2CCN(Cc3ccccc3)CC2)c1	none (no result: Mcl1 Bid PPI, Mcl1 Noxa PPI, Bim-Mcl-1)
O=C1c2ccccc2C(=O)N1c1cccc(-c2csc(Nc3ccc4c(c3)OCO4)n2)c1	MCL1 BIM primary 53, Mcl1 Noxa PPI 62
CC(CCC(=O)Nc1nncs1)C(=O)O (stereo not drawn)	Mcl1 Bid PPI 86.5
Nc1ccccc1N=c1ssnc1Cl	Mcl1 Noxa PPI 54 (no result: MCL1 BIM primary, GLD-1 RNA inh, Bcl-xL primary)
COc1ccccc1NC(=O)Cn1nnc(-c2ccccc2NC(=O)c2cccs2)n1	none
O=C1C(=O)N(Cc2cccs2)c2ccccc21	none (no result: Mcl1 Bid PPI, Mcl1 Noxa PPI, Bim-Mcl-1)
CN(C)c1ccc(N/C=C/C(=O)C(C)(C)C)cc1	Bcl-xL primary 32
CC1CN(CCCCOc2ccc3ccccc3c2)CC(C)O1 (stereo not drawn)	none
COC(=O)c1ccc(OCCCCN2CC(C)OC(C)C2)cc1 (stereo not drawn)	Mcl1 Bid PPI 52.5
CCOC(=O)C1=c2/c(=C/c3ccncc3)c(N)c(C(=O)OC)n2C(=O)C(c2ccncc2)S1 (stereo not drawn)	Mcl1 Bid PPI 62.4
N#CC(C#N)=C1C=CC=CN1/C(=C\c1ccccc1Cl)C(=O)c1ccccc1	MCL1 BIM primary 43, Mcl1 Noxa PPI 64, Bcl-xL primary 51
COc1ccccc1C(=O)Nc1ncc2c(n1)CC(c1ccco1)CC2=O (stereo not drawn)	Mcl1 Noxa PPI 53.5
CC1(OC(=O)CCc2ccccc2)C(=O)C=C2C=C(C3CC3)OC=C2C1=O (stereo not drawn)	MCL1 BIM primary 45, GLD-1 RNA inh 33, Bcl-xL primary 39 (no result: Mcl1 Bid PPI, Mcl1 Noxa PPI, Bim-Mcl-1)
CCS(=O)(=O)N1CCN(c2ccc(C(=O)NC3C4CC5CC(C4)CC3C5)cc2[N+](=O)[O-])CC1 (stereo not drawn)	Mcl1 Bid PPI 55.4
COC(=O)Cc1nnc(Nc2cccc(C)c2)c2ccccc12	none (no result: Bim-Mcl-1)
COc1ccc(-c2csc(Nc3ccc(S(=O)(=O)Nc4cc(C)on4)cc3)n2)cc1C	Mcl1 Noxa PPI 51.1
COc1cc2c(cc1O)CC[n+]1cc3c(OC)c(OC)ccc3cc1-2	none
CCOc1ccc(CCN2CN(C3CCCCC3)CNC2=S)cc1OCC	none (no result: Bim-Mcl-1)
C=CCNC(=S)NNC(=O)c1ccccc1	none
CCCNC(=O)c1ccc(Cn2cc(-c3ccc(OC)cc3)nc2C(C)N)cc1 (stereo not drawn)	none (no result: Mcl1 Bid PPI, Mcl1 Noxa PPI, Bim-Mcl-1)
COc1ccc(N=C2NC(=O)/C(=C/C=C/c3ccccc3)S2)cc1	none (no result: Bim-Mcl-1)
CN1/C(=C/C=C(C#N)C#N)C(C)(C)c2ccccc21	Bcl-xL primary 47
O=C(CN1C(=O)S/C(=C\c2ccc(Cl)cc2)C1=O)NNC(=O)c1ccccc1O	Mcl1 Bid PPI 82, Mcl1 Noxa PPI 65
Cc1nn(-c2ccccn2)c2c1C(=O)CC(C)(C)C2Br (stereo not drawn)	none (no result: Bim-Mcl-1)
O=C1NC(=S)S/C1=C/c1ccc(OC(=O)c2ccco2)cc1	none (no result: Mcl1 Bid PPI, Mcl1 Noxa PPI, Bim-Mcl-1)
COc1ccc(N2CCC(CNC(=O)Nc3ccc(OC)cc3OC)C2)cc1 (stereo not drawn)	Mcl1 Noxa PPI 90
CCCn1c(SCC(=O)N2CCc3ccccc32)n[nH]c1=O	none (no result: MCL1 BIM primary, Mcl1 Bid PPI, Mcl1 Noxa PPI, Bcl-xL primary, Bim-Mcl-1)
CCC(C)c1ccc(NC(=O)c2cccnc2)cc1 (stereo not drawn)	none
O=C1CCC/C(=N\NC(=O)c2ccc(COc3cccc4cccnc34)cc2)C1	GLD-1 RNA inh 49
C[C@H]1c2cccc(O)c2C(O)=C2C(=O)[C@]3(O)C(O)=C(C(N)=O)C(=O)[C@@H](N(C)C)[C@@H]3[C@@H](O)[C@@H]21	none (no result: Bim-Mcl-1)
COc1ccc(CN2C(=O)Cc3c2nc(N)c2c(N)nc(N4CCOCC4)c(C#N)c32)cc1	MCL1 BIM primary 46.8, Bcl-xL primary 38.1 (no result: Bim-Mcl-1)
COc1cc2c(cc1OC)-c1cc(NCc3ccccn3)nc(=O)n1CC2	Mcl1 Bid PPI 98.1
O=C(N/N=C1\C(=O)c2cccc3cccc1c23)c1ccc(O)cc1	Mcl1 Noxa PPI 54
CCOC(=O)C1=C(C)OC(N)=C(C#N)C1c1cc2cc(C)ccc2nc1N1CCCCC1 (stereo not drawn)	Bcl-xL primary 33
CCN1CCN(CNC(=O)c2cnccn2)CC1	none
CN1CCN(c2nc(-c3ccccc3O)nc3ccccc23)CC1	none (no result: Mcl1 Bid PPI, Mcl1 Noxa PPI, Bim-Mcl-1)
